Source: PubChem (National Center for Advancing Translational Sciences (NCATS))
L3MBTL1 inh – L3MBTL1 (human) inhibition; AlphaScreen L3MBTL1–H3K9me1 peptide binding; Potency, µM (highest dose often 57.1 µM), hits mostly inhibitors; 230,000 tested, 0.66% active; AID 485360; also: nearly all actives have a fitted effect of over 60% in size
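L3MBTL1 (50 nM) pre-complexed 30 min with biotinylated H3(1-15)K9me1 peptide (75 nM), then compounds added for 30 min at room temperature; AlphaScreen streptavidin donor/nickel chelate acceptor beads (10 ug/mL final) read after 30 min dark incubation.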
HP1b chromo inh – HP1-beta chromodomain-methylated histone interaction inhibition | P83916 | AlphaScreen HP1-beta / biotin-H3K9me3 peptide binding | Potency, µM (doses to about 114 µM), actives largely listed as inhibitors | 390,000 tested, 0.56% active | AID 540317; also: nearly all actives have a fitted effect of over 70% in size
Target sequence (P83916 whole entry, looked up): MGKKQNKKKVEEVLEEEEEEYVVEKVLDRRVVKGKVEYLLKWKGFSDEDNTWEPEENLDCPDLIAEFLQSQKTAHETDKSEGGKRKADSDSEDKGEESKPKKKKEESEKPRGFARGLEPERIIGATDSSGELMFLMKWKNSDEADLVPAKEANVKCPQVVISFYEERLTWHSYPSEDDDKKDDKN
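Compound inhibition of the preformed complex between 50 nM HP1-beta and 50 nM biotinylated H3K9me3 peptide was read by AlphaScreen. Buffer was PBS pH 7.4 with 0.01% Tween-20. Incubations ran 30 min at room temperature, with 10 ug/mL donor/acceptor beads.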
JMJD2A Tudor – JMJD2A Tudor domain (human) inhibition | 390,000 tested, 4.4% active | AlphaScreen JMJD2A-Tudor / H3K4me3 peptide binding | Potency, µM (highest dose often 114 µM), usual class: inhibitors | O75164; also: nearly all actives have a fitted effect of over 50% in size
Sfp inh – blocks B. subtilis Sfp PPTase activity | 310,000 tested, 3.5% active | Potency, µM, actives largely listed as inhibitors | Q9F4F7 | Biochemical Sfp PPTase activity, qHTS;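 also: the enzyme is Sfp with the accession as filed and its product quenches rhodamine fluorescence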
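Buffer: 50 mM Hepes-Na pH 7.6, 10 mM MgCl2, 0.01% Nonidet P-40, 0.01% BSA. Enzyme 15 nM, pre-exposed to compound 15 min; substrates then added and fluorescence change tracked over 30 min.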
G9a inh – inhibitors of human histone lysine methyltransferase G9a; Q96KQ7; G9a H3K9 monomethylation, AlphaScreen, 2 h; Potency, µM (highest dose often 102 µM), actives largely listed as inhibitors; 350,000 tested, 8.8% active; AID 504332; also: nearly all actives have a fitted effect of over 75% in size
Target sequence (Q96KQ7 913-1193 limits assumed): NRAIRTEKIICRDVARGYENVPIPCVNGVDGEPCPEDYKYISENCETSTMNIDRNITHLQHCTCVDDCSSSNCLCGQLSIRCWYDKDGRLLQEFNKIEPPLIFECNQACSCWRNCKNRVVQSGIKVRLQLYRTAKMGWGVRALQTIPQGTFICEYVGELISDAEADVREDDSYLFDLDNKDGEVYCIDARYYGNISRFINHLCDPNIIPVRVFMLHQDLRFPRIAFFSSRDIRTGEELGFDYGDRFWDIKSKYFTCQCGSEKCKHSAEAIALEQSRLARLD
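Step 1: enzyme (final 20 nM) with compound, 15 min RT. Step 2: substrate peptide 500 nM and SAM 20 uM, 2 h RT. Step 3: anti-H3K9me1 antibody and AlphaScreen beads, 10 min, then plate read.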
BAZ2B block – inhibitors of human BAZ2B bromodomain; Q9UIF8; AlphaScreen BAZ2B-H3K14Ac peptide displacement; Potency, µM (doses to about 114 µM), most hits filed as inhibitors; 360,000 tested, 4.4% active; AID 504333; also: nearly all actives have a fitted effect of over 60% in size
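BAZ2B (50 nM) with biotin-H3(5-23)K14Ac peptide (50 nM) in PBS pH 7.4, 0.01% Tween-20, preformed 30 min, then compound 30 min at room temperature; top concentration 110uM. AlphaScreen streptavidin donor/nickel chelate acceptor beads (10 ug/mL final), 20 min dark, signal read.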
Large screens that a line does not name were inactive. This is a sample that favours compounds with a hit; in the whole collection about 12% have one here. Calls follow the shape of the dose curve; as a rule, active = well fitted curve in the direction sought with a large enough effect; inconclusive = small, poorly fitted or top-dose-only effect, or another doubt; inactive = no such curve, though single readings can be large; an effect the other way counts as inactive or inconclusive.

CS(=O)(=O)c1ccc2nc(NC(=O)c3ccc(Cl)cc3)sc2c1	none (no result: G9a inh)
C/C(CC(=O)Nc1ccc(Cl)cc1C(F)(F)F)=N\NC(N)=S	Sfp inh 44.7µM
CCn1c(C(=O)NCc2ccccc2Br)cc2oc3ccccc3c21	none (no result: L3MBTL1 inh, Sfp inh)
COc1ccccc1NC(=O)Cn1c(SCC(=O)N(C)c2ccccc2)nc2ccccc21	none (no result: L3MBTL1 inh, Sfp inh)
CC1(c2ccc(Cl)cc2)NC(=O)N(CC(=O)NCCC2=CCCCC2)C1=O (stereo not drawn)	G9a inh 0.89µM (no result: Sfp inh)
CCN(CC)C(=O)c1c[nH]c2ccc(S(=O)(=O)Nc3cc(C)cc(C)c3)cc2c1=O	JMJD2A Tudor inconclusive
COc1cccc(C2/C(=C(/O)c3ccc(C)cc3)C(=O)C(=O)N2Cc2ccco2)c1 (stereo not drawn)	none
Cc1ccc2[nH]cc(C(=O)CN3CCN(c4ccccn4)CC3)c2c1	G9a inh 50.1µM
COCCNCC#CCOc1ccc(OC)cc1	HP1b chromo inh inconclusive, JMJD2A Tudor 7.9µM, G9a inh inconclusive, BAZ2B block 50µM (no result: L3MBTL1 inh)
O=C(COc1cc(Cl)ccc1Cl)Nc1nnc(C2CC2)s1	none (no result: L3MBTL1 inh, G9a inh)
CCCCn1c(SCN2C(=O)c3ccccc3C2=O)nc2cc(S(N)(=O)=O)ccc21	G9a inh 40µM
CC(=O)N1CCN(CCN=CC2=C(O)CC(c3cccs3)CC2=O)CC1 (stereo not drawn)	G9a inh 50µM
O=C(Nc1nc2ccccc2s1)c1cnccn1	G9a inh 3.5µM (no result: L3MBTL1 inh)
COc1ccc(C(=O)COC(=O)c2ccccn2)c(OC)c1	none (no result: Sfp inh, G9a inh, BAZ2B block)
CCNc1ncc2nc(C)c(=O)n(C)c2n1	none (no result: L3MBTL1 inh, HP1b chromo inh, JMJD2A Tudor, BAZ2B block)
CC(NC(=O)c1ccc2c(c1)N(Cc1cccc(F)c1)C(=O)c1ccccc1S2)c1ccccc1 (stereo not drawn)	none (no result: L3MBTL1 inh, Sfp inh)
CCN(CC)Cc1ccc(OC)c(Cl)c1	none
CSc1cnn(-c2ccccc2)c(=O)c1SC	Sfp inh 79µM
CN1CCN(c2ccc(Cl)cc2NC(=O)c2cc(=O)[nH]c3ccccc23)CC1	none (no result: Sfp inh)
CCN1C(=O)/C(=C\c2ccc3c(c2)OCO3)C(C(=O)OC)=C1C	HP1b chromo inh inconclusive, G9a inh 50µM, BAZ2B block inconclusive
CCOc1cc(C(=O)NCc2ccc3c(c2)CCN3C(=O)CC)cc(OCC)c1OCC	none (no result: L3MBTL1 inh, Sfp inh)
NC(=S)NN=C(c1ccccc1)c1ccccc1	JMJD2A Tudor inconclusive, G9a inh 40µM (no result: L3MBTL1 inh)
Cc1nn(Cc2ccc(F)cc2)c2sc(C(=O)Nc3nccs3)cc12	none
COc1ccccc1CNCc1cc(OC)c(OC)c(OC)c1	HP1b chromo inh 71µM, JMJD2A Tudor 40µM, G9a inh 7.9µM, BAZ2B block 79µM (no result: L3MBTL1 inh)
Cn1c(C(=O)NCCN2CCOCC2)cc2c(=O)n(C)c3ccccc3c21	G9a inh inconclusive (no result: L3MBTL1 inh)
Cn1c(C(=O)NCCN2CCN(c3ccccc3F)CC2)cc2c(=O)n(C)c3ccccc3c21	G9a inh 45µM
Cc1cccc(NC(=O)CN2C(=O)N/C(=C/c3ccc(C)o3)C2=O)c1	JMJD2A Tudor 79µM, Sfp inh 11µM, G9a inh 35µM
CN(C)c1cccc(C(=O)OCC(=O)N(C)c2ccccc2)c1	JMJD2A Tudor inconclusive, BAZ2B block inconclusive (no result: L3MBTL1 inh)
CCCCC(=O)Nc1nc2c(OC)ccc(OC)c2s1	none (no result: L3MBTL1 inh)
COC(=O)C1=C(C)N(Cc2ccccc2)C(=NCCc2ccccn2)N[C@H]1c1cccc(C(F)(F)F)c1	JMJD2A Tudor inconclusive, BAZ2B block inconclusive (no result: G9a inh)
COc1ccc(CNC(=O)c2cc3cc(S(=O)(=O)N4CCCCC4)ccc3n2C)c(OC)c1	none (no result: L3MBTL1 inh, Sfp inh)
CCOC(=O)C(Nc1ccc2ccccc2c1)C(=O)OCC	L3MBTL1 inh 28µM, JMJD2A Tudor inconclusive, G9a inh 2µM, BAZ2B block 50µM
COc1ccc(NS(=O)(=O)c2ccc(NN=Cc3ccc(C(=O)O)cc3)c([N+](=O)[O-])c2)cc1	none (no result: HP1b chromo inh, JMJD2A Tudor, Sfp inh, G9a inh, BAZ2B block)
CC(C)OCCCn1c(=O)c2ccccc2n2c(-c3ccc(F)c(F)c3)nnc12	JMJD2A Tudor inconclusive, G9a inh inconclusive, BAZ2B block 50µM (no result: L3MBTL1 inh, Sfp inh)
